# Measured values taken from PubChem BioAssay (EPA / NIEHS).
# Active and inactive are the calls of the source. Rule for the calls: active = hit-call score of the fitted dose curve at least 0.9, where 1 is the maximum; inactive = score below 0.9.
# Assays:
# [1] = read-out: Thrombomodulin, THBD (gene 7056); assay: BSK_3C_Thrombomodulin: BioMAP Diversity Plus: 3C Assay for Thrombomodulin Biomarker Activity (AID 2283029); settings: primary human endothelial cells (HUVEC); actives raise or lower the signal
# In short: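 ELISA measurement of thrombomodulin on HUVEC surface 24 h after chemical dosing; activity fitted in both directions relative to DMSO vehicle.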
# [2] = read-out: Urokinase-type plasminogen activator receptor (uPAR), PLAUR (gene 5329); assay: BSK_4H_uPAR: BioMAP Diversity Plus: 4H Assay for Urokinase-type plasminogen activator receptor (uPAR) Biomarker Activity (AID 2283030); settings: primary human endothelial cells (HUVEC); actives raise or lower the signal
# In short: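 Primary human umbilical vein endothelial cells were exposed to chemical for 24 h before cell-surface uPAR was quantified by ELISA. Activity was fitted bidirectionally against the DMSO negative control baseline.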
# [3] = read-out: Vascular endothelial growth factor receptor 2 (Homo sapiens) (UniProt P35968); assay: BSK_4H_VEGFRII: BioMAP Diversity Plus: 4H Assay for Vascular endothelial growth factor receptor 2 (VEGFR2) Biomarker Activity (AID 2283031); settings: primary human endothelial cells (HUVEC); actives raise or lower the signal;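 for AC50: cell-surface VEGFR2 protein level quantified by ELISA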
# In short: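 Primary human umbilical vein endothelial cells in the BioMAP 4H system were dosed with test chemical, and 24 h later VEGFRII was measured by ELISA. Activity was fitted bidirectionally against DMSO as negative control and baseline.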
# [4] = read-out: Human Leukocyte Antigen - DR isotype (HLADR), HLA-DRA (gene 3122); assay: BSK_BE3C_HLADR: BioMAP Diversity Plus: BE3C Assay for Human Leukocyte Antigen - DR isotype (HLADR) Biomarker Activity (AID 2283032); settings: primary human bronchial epithelial cells; actives raise or lower the signal
# In short: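 Cell-surface HLA-DR ELISA readout at 24 h after dosing in the BE3C primary human lung bronchial epithelial system; gain or loss of signal against DMSO, with parallel sulforhodamine B staining of total protein for overt cytotoxicity.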
# [5] = read-out: Vascular cell adhesion molecule 1 (VCAM1), VCAM1 (gene 7412); assay: BSK_4H_VCAM1: BioMAP Diversity Plus: 4H Assay for Vascular cell adhesion molecule 1 (VCAM1) Biomarker Activity (AID 2283033); settings: primary human endothelial cells (HUVEC); actives raise or lower the signal;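 for outcome: cell-surface VCAM-1 protein measured by ELISA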
# In short: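 VCAM-1 ELISA read 24 h after chemical dosing of HUVEC in the BioMAP 4H system, with gain or loss of signal fitted relative to DMSO. Parallel SRB staining (560 nm) checked overt cytotoxicity.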
# [6] = read-out: Monokine induced gamma interferon (MIG), CXCL9 (gene 4283); assay: BSK_BE3C_MIG: BioMAP Diversity Plus: BE3C Assay for Monokine induced gamma interferon (MIG) Biomarker Activity (AID 2283035); settings: primary human bronchial epithelial cells; actives raise or lower the signal
# In short: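 hu bronchial epithelial 1° cells, 24 h cpd; MIG by ELISA; bidirectional fit, DMSO = baseline.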
# [7] = read-out: Plasminogen activator inhibitor-1 (PAI1), SERPINE1 (gene 5054); assay: BSK_BE3C_PAI1: BioMAP Diversity Plus: BE3C Assay for Plasminogen activator inhibitor-1 (PAI1) Biomarker Activity (AID 2283037); settings: primary human bronchial epithelial cells; actives raise or lower the signal
# In short: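 PAI-1 was measured by ELISA in human primary bronchial epithelial cultures 24 h after chemical dosing, with cytotoxicity checked by SRB total-protein staining in parallel cultures. Activity was fitted in both directions relative to DMSO.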
# [8] = read-out: urokinase plasminogen activator (uPA), PLAU (gene 5328); assay: BSK_BE3C_uPA: BioMAP Diversity Plus: BE3C Assay for urokinase plasminogen activator (uPA) Biomarker Activity (AID 2283038); settings: primary human bronchial epithelial cells; actives raise or lower the signal;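 note: uPA protein level quantified by ELISA in cell cultures; uPA read one day after compound addition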
# In short: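 Human primary bronchial epithelial cells were exposed to chemical for 24 h, then uPA levels were measured by ELISA. Responses were fitted bidirectionally against DMSO as negative control and baseline. Parallel SRB staining of total protein gauged overt cytotoxicity.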
# [9] = read-out: Interleukin-6 (IL6), IL6 (gene 3569); assay: BSK_CASM3C_IL6: BioMAP Diversity Plus: CASM3C Assay for Interleukin-6 (IL6) Biomarker Activity for (AID 2283040); settings: primary human coronary artery smooth muscle cells; actives raise or lower the signal
# [10] = read-out: Tissue plasminogen activator (tPA), PLAT (gene 5327); assay: BSK_BE3C_tPA: BioMAP Diversity Plus: BE3C Assay for Tissue plasminogen activator (tPA) Biomarker Activity (AID 2283041); settings: primary human bronchial epithelial cells; actives raise or lower the signal;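 for outcome: tPA level quantified by ELISA one day after compound addition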
# In short: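 tPA measured by ELISA 24 h after dosing human primary bronchial epithelial cells (BE3C system). Changes in either direction were fitted against DMSO. Parallel cultures were stained with SRB to flag overt cytotoxicity.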
# [11] = read-out: Interleukin-8 (IL8), CXCL8 (gene 3576); assay: BSK_CASM3C_IL8: BioMAP Diversity Plus: CASM3C Assay for Interleukin-8 (IL8) Biomarker Activity (AID 2283042); settings: primary human coronary artery smooth muscle cells; actives raise or lower the signal;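 note: IL-8 protein level quantified by ELISA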
# [12] = read-out: Human Leukocyte Antigen - DR isotype (HLADR), HLA-DRA (gene 3122); assay: BSK_CASM3C_HLADR: BioMAP Diversity Plus: CASM3C Assay for Human Leukocyte Antigen - DR isotype (HLADR) Biomarker Activity (AID 2283043); settings: primary human coronary artery smooth muscle cells; actives raise or lower the signal;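 note: cell-surface HLA-DR protein level quantified by ELISA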
# [13] = read-out: Monocyte Chemoattractant Protein-1 (MCP1), CCL2 (gene 6347); assay: BSK_CASM3C_MCP1: BioMAP Diversity Plus: CASM3C Assay for Monocyte Chemoattractant Protein-1 (MCP1) Biomarker Activity (AID 2283046); settings: primary human coronary artery smooth muscle cells; actives raise or lower the signal;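 note: MCP-1 level quantified by ELISA 24 h after dosing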
# [14] = BSK_CASM3C_Proliferation: Cell Proliferation Assessment in the BioMAP Diversity Plus: CASM3C Assay (AID 2283047); settings: primary human coronary artery smooth muscle cells;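 note: sulforhodamine B total protein stain as relative cell number at 560 nm; sub-confluent cells exposed 48 h before staining; fitted both ways against DMSO so gain or loss of cell number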
# [15] = read-out: Monokine induced gamma interferon (MIG), CXCL9 (gene 4283); assay: BSK_CASM3C_MIG: BioMAP Diversity Plus: CASM3C Assay for Monokine induced gamma interferon (MIG) Biomarker Activity (AID 2283048); settings: primary human coronary artery smooth muscle cells; actives raise or lower the signal
# [16] = read-out: Thrombomodulin, THBD (gene 7056); assay: BSK_CASM3C_Thrombomodulin: BioMAP Diversity Plus: CASM3C Assay for Thrombomodulin Biomarker Activity (AID 2283051); settings: primary human coronary artery smooth muscle cells; actives raise or lower the signal;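 note: thrombomodulin protein level measured by ELISA 24 h after dosing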
# [17] = read-out: Tissue Factor, F3 (gene 2152); assay: BSK_CASM3C_TissueFactor: BioMAP Diversity Plus: CASM3C Assay for Tissue Factor Biomarker Activity (AID 2283052); settings: primary human coronary artery smooth muscle cells; actives raise or lower the signal;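 note: cell surface tissue factor protein level read by ELISA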
# [18] = read-out: Urokinase-type plasminogen activator receptor (uPAR), PLAUR (gene 5329); assay: BSK_CASM3C_uPAR: BioMAP Diversity Plus: CASM3C Assay for Urokinase-type plasminogen activator receptor (uPAR) Biomarker Activity (AID 2283054); settings: primary human coronary artery smooth muscle cells; actives raise or lower the signal;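 note: cell-surface uPAR protein level quantified by ELISA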
# [19] = read-out: Collagen III, COL3A1 (gene 1281); assay: BSK_hDFCGF_CollagenIII: BioMAP Diversity Plus: hDFCGF Assay for Collagen III Biomarker Activity (AID 2283056); settings: primary human foreskin fibroblasts; actives raise or lower the signal
# In short: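 Human foreskin primary fibroblasts were exposed to test chemicals for 24 h, after which collagen III was quantified by ELISA. Activity was fitted bidirectionally against DMSO as negative control and baseline.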
# [20] = read-out: Epidermal growth factor receptor (EGFR), EGFR (gene 1956); assay: BSK_hDFCGF_EGFR: BioMAP Diversity Plus: hDFCGF Assay for Epidermal growth factor receptor (EGFR) Biomarker Activity (AID 2283057); settings: primary human foreskin fibroblasts; actives raise or lower the signal
# In short: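 EGFR levels by ELISA in human dermal fibroblast cultures, 24 h post-treatment, fitted bidirectionally versus DMSO. Parallel wells stained with sulforhodamine B to detect overt cytotoxicity.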
structure (smiles),measurement,setting,value
Sc1nc2ccccc2s1,outcome,[1],inactive
same,outcome,[2],inactive
same,outcome,[3],inactive
same,outcome,[4],inactive
same,outcome,[5],inactive
same,outcome,[6],inactive
same,outcome,[7],inactive
same,outcome,[8],inactive
same,outcome,[9],inactive
same,outcome,[10],inactive
same,outcome,[11],inactive
same,outcome,[12],inactive
same,outcome,[13],inactive
same,outcome,[14],inactive
same,outcome,[15],inactive
same,outcome,[16],inactive
same,AC50,[17],0.016 µM (active)
same,outcome,[18],inactive
same,outcome,[19],inactive
same,outcome,[20],inactive
Cc1cc(-n2nc3ccc(Cl)cc3n2)c(O)c(C(C)(C)C)c1,outcome,[1],inactive
same,AC50,[2],1.37 µM (active)
same,outcome,[3],inactive
same,outcome,[4],inactive
same,outcome,[5],inactive
same,outcome,[6],inactive
same,outcome,[7],inactive
same,outcome,[8],inactive
same,outcome,[9],inactive
same,outcome,[10],inactive
same,outcome,[11],inactive
same,outcome,[12],inactive
same,outcome,[13],inactive
same,outcome,[14],inactive
same,outcome,[15],inactive
same,outcome,[16],inactive
same,outcome,[17],inactive
same,outcome,[18],inactive
same,outcome,[19],inactive
same,outcome,[20],inactive
CC(C)CC(=O)CC(C)CC(C)C (stereo not given),AC50,[1],20 µM (active)
same,AC50,[2],30.9 µM (active)
same,AC50,[3],32.6 µM (active)
same,AC50,[4],36 µM (active)
same,AC50,[5],39.2 µM (active)
same,AC50,[6],34.6 µM (active)
same,AC50,[7],37.4 µM (active)
same,outcome,[8],inactive
same,AC50,[9],20 µM (active)
same,AC50,[10],29.4 µM (active)
same,outcome,[11],inactive
same,AC50,[12],27.3 µM (active)
same,AC50,[13],34 µM (active)
same,AC50,[14],32 µM (active)
same,AC50,[15],32.1 µM (active)
same,outcome,[16],inactive
same,AC50,[17],31.7 µM (active)
same,AC50,[18],30.4 µM (active)
same,outcome,[19],inactive
same,outcome,[20],inactive
CCCCCCC(O)CCCCCCCCCCC(=O)OC (stereo not given),outcome,[1],inactive
same,outcome,[2],inactive
same,outcome,[3],inactive
same,outcome,[4],inactive
same,outcome,[5],inactive
same,outcome,[6],inactive
same,outcome,[7],inactive
same,outcome,[8],inactive
same,outcome,[9],inactive
same,outcome,[10],inactive
same,outcome,[11],inactive
same,outcome,[12],inactive
same,outcome,[13],inactive
same,outcome,[14],inactive
same,outcome,[15],inactive
same,outcome,[16],inactive
same,outcome,[17],inactive
same,outcome,[18],inactive
same,outcome,[19],inactive
same,outcome,[20],inactive
CN(C)CCC(c1ccc(Cl)cc1)c1ccccn1 (stereo not given),outcome,[1],inactive
same,outcome,[2],inactive
same,outcome,[3],inactive
same,outcome,[4],inactive
same,AC50,[5],0.756 µM (active)
same,outcome,[6],inactive
same,outcome,[7],inactive
same,outcome,[8],inactive
same,outcome,[9],inactive
same,outcome,[10],inactive
same,outcome,[11],inactive
same,outcome,[12],inactive
same,outcome,[13],inactive
same,outcome,[14],inactive
same,outcome,[15],inactive
same,outcome,[16],inactive
same,outcome,[17],inactive
same,outcome,[18],inactive
same,outcome,[19],inactive
same,outcome,[20],inactive
CCCCCCCCCC/C=C/C1CC(=O)OC1=O (stereo not given),outcome,[1],inactive
same,outcome,[2],inactive
same,outcome,[3],inactive
same,AC50,[4],20 µM (active)
same,outcome,[5],inactive
same,outcome,[6],inactive
same,AC50,[7],20 µM (active)
same,outcome,[8],inactive
same,outcome,[9],inactive
same,AC50,[10],14.5 µM (active)
same,outcome,[11],inactive
same,outcome,[12],inactive
same,outcome,[13],inactive
same,outcome,[14],inactive
same,outcome,[15],inactive
same,outcome,[16],inactive
same,outcome,[17],inactive
same,outcome,[18],inactive
same,outcome,[19],inactive
same,outcome,[20],inactive
O=C(C(=O)c1ccccc1)c1ccccc1,outcome,[1],inactive
same,outcome,[2],inactive
same,outcome,[3],inactive
same,outcome,[4],inactive
same,outcome,[5],inactive
same,outcome,[6],inactive
same,outcome,[7],inactive
same,outcome,[8],inactive
same,outcome,[9],inactive
same,outcome,[10],inactive
same,outcome,[11],inactive
same,outcome,[12],inactive
same,outcome,[13],inactive
same,outcome,[14],inactive
same,outcome,[15],inactive
same,outcome,[16],inactive
same,outcome,[17],inactive
same,outcome,[18],inactive
same,outcome,[19],inactive
same,outcome,[20],inactive
Cc1cccnc1,outcome,[1],inactive
same,outcome,[2],inactive
same,outcome,[3],inactive
same,outcome,[4],inactive
same,outcome,[5],inactive
same,outcome,[6],inactive
same,outcome,[7],inactive
same,outcome,[8],inactive
same,outcome,[9],inactive
same,outcome,[10],inactive
same,outcome,[11],inactive
same,outcome,[12],inactive
same,outcome,[13],inactive
same,outcome,[14],inactive
same,outcome,[15],inactive
same,outcome,[16],inactive
same,outcome,[17],inactive
same,outcome,[18],inactive
same,outcome,[19],inactive
same,outcome,[20],inactive
